Compounds with a hit are over-represented: about 3% of the library has one in this group of screens.
SENP8 block-1 = SENP8 (human) protease inhibition | Q96LD8 | recombinant SENP8, Nedd8 substrate fluorescence | inhibition, % at 20 µM | actives 0.64% (n = 360,000) | AID 602440; in the data active means inhibition mostly above about 40%, no sharp cut-off; inactive means mostly below about 27%
SENP7 inh = blocks the human protease SENP7. Q9BQF6. inhibition, % at 5 µM. AID 434973. actives 1.5% (n = 330,000). recombinant SENP7, Z-RLRGG-aminoluciferin luminescence, 40 min;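 active means inhibition above about 50% at the single test dose, limit read from the data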
TRAIL sens C8 = caspase-8 TRAIL sensitization | NB7+C8 cells + TRAIL, ATPlite viability luminescence | inhibition (viability loss, TRAIL sensitization), % at 10 µM | actives 1% (n = 360,000);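 active means compounds causing at least 50% loss of cell viability in the single-dose screen, relative to plate controls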
PPC-1+TRAIL kill = kills PPC-1 cancer cells in the presence of TRAIL | actives 0.41% (n = 220,000) | PPC-1 cells + TRAIL, ATPLite viability luminescence | cell killing (% activity), % at 4 µM or 5 µM | AID 1443;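 active means cell killing above 50% in the first pass at 4 µM, then a duplicate retest at 5 µM averaging 50% or more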
SENP6 block = SENP6 protease inhibition; Q9GZR1; Recombinant SENP6 catalytic domain, aminoluciferin luminescence; inhibition, % at 10 µM; actives 1.8% (n = 330,000);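 active means inhibition above about 50% at the single tested dose, limit read from the data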
Target sequence (Q9GZR1 628-1112 limits assumed): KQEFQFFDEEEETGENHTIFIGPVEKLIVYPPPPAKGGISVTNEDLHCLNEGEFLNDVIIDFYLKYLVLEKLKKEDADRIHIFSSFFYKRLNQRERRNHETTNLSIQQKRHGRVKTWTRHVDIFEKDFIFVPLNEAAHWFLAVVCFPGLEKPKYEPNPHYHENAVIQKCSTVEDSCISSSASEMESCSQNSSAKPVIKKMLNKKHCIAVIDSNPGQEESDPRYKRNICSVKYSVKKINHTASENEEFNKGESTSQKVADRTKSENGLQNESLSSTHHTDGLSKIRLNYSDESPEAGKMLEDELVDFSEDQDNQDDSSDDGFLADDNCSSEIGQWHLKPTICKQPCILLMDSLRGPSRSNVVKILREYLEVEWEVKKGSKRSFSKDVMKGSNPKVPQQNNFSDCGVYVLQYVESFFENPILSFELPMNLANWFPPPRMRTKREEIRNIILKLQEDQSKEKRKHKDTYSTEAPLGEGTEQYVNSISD
SENP8 block-2 = inhibitors of human SENP8 protease; Q96LD8; purified SENP8, Z-RLRGG-aminoluciferin cleavage, luminescence; inhibition, % at 10 µM; actives 1.2% (n = 330,000); AID 2540; in the data active means inhibition above about 50%
PPC-1 tox = kills PPC-1 cells; PPC-1 viability, ATPlite luminescence, overnight; shares compounds with PPC-1+TRAIL kill; cytotoxicity, % at 5 µM; actives 50% (n = 1,200); AID 1447;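 active means reconfirmed compounds whose average cytotoxicity reaches 50% or more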
Numbers stand for hits; n = inactive; x = no result given.

SMILES	SENP8 block-1	SENP7 inh	TRAIL sens C8	PPC-1+TRAIL kill	SENP6 block	SENP8 block-2	others
CCCCN(C(=O)COC(=O)C1(c2ccccc2)CC1)c1c(N)n(CCC)c(=O)[nH]c1=O	n	x	n	x	x	x
COc1ccccc1-n1c(C)cc(/C=C2/C(=N)N3C(=NC2=O)SN=C3S(C)(=O)=O)c1C	n	n	58.1	n	n	n	PPC-1 tox=54.7
CCC(C)(C)c1ccc(OCCCC[n+]2cccc(C)c2C)c(C(C)(C)CC)c1	n	n	n	61.6	n	n	PPC-1 tox=57.9
Cc1ccc(C(=O)NCC(=O)Nc2ccc3c(c2)CCC3)cc1	n	n	n	x	n	n
COc1ccc(/C=C2\CCCC3C2=NN(C(=O)COC(=O)CNC(=O)c2ccccc2)C3c2ccc(OC)cc2)cc1 (configuration not stated)	n	n	59	n	n	n
CCOC(=O)N=Nc1c2ccccc2c2nc3no[nH]c3nc12	94.5	n	96.2	83.1	61.8	n	PPC-1 tox=81.2
CCCCCCCCCCCCCCC(O)C[N+](C)(CCO)CCO (configuration not stated)	n	x	88	x	x	x
CCOc1nc(-c2ccc(OC)cc2)ccc1-c1noc(-c2ccncc2)n1	n	x	n	n	x	x
COc1cc(/C=C(/C#N)c2nc3ccccc3[nH]2)ccc1OCC(=O)Nc1ccccc1C	n	n	86.5	n	n	n	PPC-1 tox=n
COc1ccc(-c2nc(-c3cccs3)no2)cc1	n	98.6	62.5	n	98.6	96.5	PPC-1 tox=n
COc1ccc(CCNCc2cc(C)n(-c3ccc(OC)cc3)c2C)cc1	46	n	n	x	n	n
O=[N+]([O-])c1cccc(N=Nc2ccc(O)cc2O)c1	n	x	n	x	x	x
Cc1ccc(S(=O)(=O)NC2=C(N3CCN(Cc4ccccc4)CC3)C(=O)c3ccccc3C2=O)cc1	39.3	n	n	n	n	n
CC1=NN(c2ccccc2)C(=O)/C1=C/c1ccc[nH]1	46	n	n	n	n	n
CCOc1ccc(NC(=O)Nc2cccc(C(=O)O)c2)cc1	n	98.7	82.5	73.2	99.1	96.7	PPC-1 tox=64.6
CC(=NO)c1ccc2c(c1)C(=NO)c1ccccc1-2	n	x	n	x	x	x
COc1ccc(C(=O)Nc2cccc(OC(=O)c3ccc(C)c(C)c3)c2)cc1	n	n	n	n	n	n	PPC-1 tox=n
N#C/C(=C\c1ccc(N2CCOCC2)o1)c1nc2ccccc2[nH]1	n	n	57	n	n	n
COc1cc(C2Nc3ccccc3C(=O)N2c2ccc3c(c2)OCCO3)ccc1OCC(C)C (configuration not stated)	n	n	55	n	n	n
O=C(CSc1nnc(-c2ccco2)c(-c2ccco2)n1)c1ccccc1	n	n	n	x	n	n
COc1ccc(/C=C/C(=O)c2ccc(O)cc2)cc1CN1CCOCC1	n	n	n	n	n	n
Cc1cc(Cn2nnnc2-c2ccncc2)cc(C)c1O	n	n	n	x	n	n
Cc1cc(NC(c2ccc(Cl)cc2)c2ccc3cccnc3c2O)no1 (configuration not stated)	n	n	n	n	n	n	PPC-1 tox=n
O=C(N/N=C/c1ccc(Br)s1)c1ccco1	n	n	n	n	n	n
CCN(CC)C(=O)c1cccc(-c2csc(C(C)(O)c3ccncc3)n2)c1 (configuration not stated)	n	x	n	x	x	x
SMILES	SENP8 block-1	SENP7 inh	TRAIL sens C8	PPC-1+TRAIL kill	SENP6 block	SENP8 block-2	others
CCN(CC)CCNC(=O)c1cc([N+](=O)[O-])c(N(C)C)cc1OC	n	n	n	n	n	n
COC(=O)c1cccc(NC(=O)c2ccc3c(c2)C(=O)N(CC2CCCO2)C3=O)c1 (configuration not stated)	n	n	n	n	n	n
COc1ccc(NC(=O)C[C@H]2C(=O)N(c3ccccc3)C[C@@H]2CSC)cc1	n	x	n	x	x	x
COc1ccc(-c2n(Cc3ccccc3)c3ccccc3[n+]2Cc2ccccc2)cc1	n	n	n	n	n	n	PPC-1 tox=n
O=C1C=CC(=O)c2c(O)c(N3CCN(CCO)CC3)c(Cl)c(O)c21	n	x	89.9	x	x	x
O=C(CSc1nnc(-c2cccs2)o1)NCC1CN(Cc2ccccc2)CCO1 (configuration not stated)	n	n	n	n	n	n	PPC-1 tox=n
CCN1CCN(c2c(Cl)cccc2NC(=O)c2ccc([N+](=O)[O-])o2)CC1	n	n	59.3	x	n	n
COCC(=O)Nc1ccc(OC)c(Cl)c1	n	n	n	n	n	n
Cc1cccc(NC2=NC(C)(C)N=C(N)N2)c1	n	n	71	n	n	n
CCc1ccc(-c2cc(C(=O)N/N=C/c3c[nH]c4ccccc34)[nH]n2)cc1	n	n	60	n	n	n
Cc1cc(N2CCOCC2)nc2ccc(NC(=O)CCC(=O)N3CCC(C)CC3)cc12	n	n	n	n	n	n
COc1cc(N)ccc1NC(=O)c1cccs1	n	n	n	n	n	n	PPC-1 tox=n
Cn1c(NC(=O)c2ccco2)c(-c2ccccc2)c(=O)c2ccccc21	n	n	n	n	n	n	PPC-1 tox=n
Cc1nn(C(C)(C)C)c(C)c1/C=N/OC(=O)Nc1ccc(Cl)c(Cl)c1	n	n	n	n	59	n
CC(=O)c1ccc(NC(=S)Nc2cccc3cnccc23)cc1	n	61.1	n	n	87.4	92.0
Cc1ccccc1NC(=O)Nc1ccccc1C(=O)NCc1ccccc1	n	n	n	n	n	n
O=C(CCNC(=O)c1ccc(Br)cc1)Nc1ncccc1O	n	n	n	x	n	n
CC1CCCC/C1=N\NS(=O)(=O)c1ccc(Br)cc1 (configuration not stated)	n	n	n	n	n	n	PPC-1 tox=n
CC(=O)Nc1sc2c(c1C#N)CCC2	n	n	n	n	n	n
O=[N+]([O-])c1ccc(Sc2cccc[n+]2[O-])c2nonc12	n	x	n	n	x	x	PPC-1 tox=n
CCOc1cc(/C=N/NC(N)=O)cc(Br)c1OCc1ccccc1F	n	n	n	n	n	n
COc1ccc2nc(Nc3nc4cc5c(cc4s3)OCO5)sc2c1	n	n	n	n	n	n
Cc1ccc(-c2c(C)sc(=NC(=O)c3ccco3)n2C)cc1	n	n	65.0	n	n	n	PPC-1 tox=n
COc1ccccc1-c1nnc(NC(=O)CSc2nncn2C)s1	n	n	83.4	76.8	n	n	PPC-1 tox=68.4
CCn1cc(C(=O)NCC(OC)OC)c(=O)c2cc(S(=O)(=O)N3CCC(C)CC3)ccc21	n	n	65	x	n	n
O=C1c2ccccc2C(=O)c2c(/C=C/N3CCCCC3)ccnc21	64	x	n	x	x	x
COc1ccc(-c2cc3nnc(-c4ccccc4)nc3s2)cc1	n	n	n	n	n	n
O=C1/C(=C/c2ccccc2)CN(C(=O)CCN2CCOCC2)C/C1=C\c1ccccc1	n	x	56	x	x	x
Cc1cc(C)c2nc(NC(=O)c3ccc([N+](=O)[O-])o3)sc2c1	n	n	n	x	n	n

High-throughput results from PubChem.
